Measurements taken from PMC7862700, “An all-to-all approach to the identification of sequence-specific readers for epigenetic DNA modifications on cytosine”.

Experiments:
Assay in all cases: DAPPL (digital affinity profiling via proximity ligation, sequencing); 10 mM Tris-HCl pH 7.5, 50 mM NaCl, 1 mM DTT, 4% glycerol, room temperature, 30 min; GST-TFs on glutathione beads, 16-mer random dsDNA library, 0.1% formaldehyde crosslink after washing; high values mean tight binding
FEV = molecular target: T1, FEV (Homo sapiens, UniProt Q99581 1-238); conditions: protein: recombinant; tags: N-terminal GST; dsDNA, one strand shown
T1 sequence: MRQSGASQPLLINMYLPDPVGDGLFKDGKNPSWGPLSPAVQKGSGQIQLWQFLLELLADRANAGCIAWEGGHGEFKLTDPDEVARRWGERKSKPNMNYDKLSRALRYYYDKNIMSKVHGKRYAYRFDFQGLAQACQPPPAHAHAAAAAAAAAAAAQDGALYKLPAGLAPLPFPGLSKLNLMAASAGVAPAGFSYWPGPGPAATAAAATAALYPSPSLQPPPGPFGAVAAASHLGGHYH
Outline: (§1)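 A tag-only sample was pooled with DNA-barcoded human transcription factors that had been expressed in yeast as GST fusions and captured on glutathione beads. The pools were incubated for 30 min at room temperature with 200 nmole of a random double-stranded 16-mer DNA library in Tris/NaCl/DTT/glycerol buffer, then washed, crosslinked with 0.1% formaldehyde, proximity-ligated (BsaI/T4 ligase, 1 h, 37 °C), PCR-amplified and sequenced on an Illumina NextSeq500. Binding signal is each hexamer's read frequency for a factor divided by its frequency for the tag-only sample.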

ETV5 = ETV5 (Homo sapiens, UniProt P41161 1-510); conditions: protein: recombinant; tags: N-terminal GST; dsDNA, one strand shown
Outline: as §1

HSF1 = HSF1 (Homo sapiens, UniProt Q00613 1-529); conditions: protein: recombinant; tags: N-terminal GST; chain copies: 3; dsDNA, one strand shown
Outline: as §1

SPIC = molecular target: T2, SPIC (Homo sapiens, UniProt Q8N5J4 1-248); conditions: protein: recombinant; tags: N-terminal GST; dsDNA, one strand shown
T2 sequence: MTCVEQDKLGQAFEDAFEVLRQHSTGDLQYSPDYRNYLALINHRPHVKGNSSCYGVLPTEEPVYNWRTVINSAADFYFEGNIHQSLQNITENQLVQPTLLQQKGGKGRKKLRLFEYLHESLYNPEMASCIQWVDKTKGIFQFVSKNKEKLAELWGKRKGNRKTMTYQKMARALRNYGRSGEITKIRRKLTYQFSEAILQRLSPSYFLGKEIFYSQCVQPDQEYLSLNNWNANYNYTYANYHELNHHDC
Outline: as §1

ELF4 = ELF4 (Homo sapiens, UniProt Q99607 1-663); conditions: protein: recombinant; tags: N-terminal GST; dsDNA, one strand shown
Outline: as §1

ELK4 = molecular target: T3, ELK4 (Homo sapiens, UniProt P28324-2 1-405); conditions: protein: recombinant; tags: N-terminal GST; dsDNA, one strand shown
T3 sequence: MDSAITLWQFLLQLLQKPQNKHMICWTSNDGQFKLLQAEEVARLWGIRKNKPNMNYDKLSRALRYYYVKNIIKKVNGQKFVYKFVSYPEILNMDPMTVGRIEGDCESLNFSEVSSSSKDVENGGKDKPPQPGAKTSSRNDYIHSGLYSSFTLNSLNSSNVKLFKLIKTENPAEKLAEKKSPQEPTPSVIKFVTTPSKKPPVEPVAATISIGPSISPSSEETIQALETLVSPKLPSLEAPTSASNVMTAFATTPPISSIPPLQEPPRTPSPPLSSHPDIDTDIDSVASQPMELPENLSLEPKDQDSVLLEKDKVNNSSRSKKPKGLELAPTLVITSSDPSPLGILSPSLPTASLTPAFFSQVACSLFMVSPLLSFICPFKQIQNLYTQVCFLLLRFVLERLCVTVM
Outline: as §1

ETV2 = molecular target: T4, ETV2 (Homo sapiens, UniProt O00321 1-342); conditions: protein: recombinant; tags: N-terminal GST; dsDNA, one strand shown
T4 sequence: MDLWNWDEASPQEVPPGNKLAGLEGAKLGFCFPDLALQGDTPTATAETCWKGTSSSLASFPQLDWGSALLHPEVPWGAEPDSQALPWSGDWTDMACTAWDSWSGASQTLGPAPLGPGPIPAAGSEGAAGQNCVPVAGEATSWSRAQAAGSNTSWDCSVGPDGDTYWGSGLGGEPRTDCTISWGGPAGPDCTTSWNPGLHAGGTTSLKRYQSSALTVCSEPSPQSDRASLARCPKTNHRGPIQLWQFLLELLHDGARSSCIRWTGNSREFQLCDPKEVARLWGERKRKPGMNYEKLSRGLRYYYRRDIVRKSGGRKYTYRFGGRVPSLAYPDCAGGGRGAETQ
Outline: as §1

ELF3 = molecular target: T5, ELF3 (Homo sapiens, UniProt P78545 1-371); conditions: protein: recombinant; tags: N-terminal GST; dsDNA, one strand shown
T5 sequence: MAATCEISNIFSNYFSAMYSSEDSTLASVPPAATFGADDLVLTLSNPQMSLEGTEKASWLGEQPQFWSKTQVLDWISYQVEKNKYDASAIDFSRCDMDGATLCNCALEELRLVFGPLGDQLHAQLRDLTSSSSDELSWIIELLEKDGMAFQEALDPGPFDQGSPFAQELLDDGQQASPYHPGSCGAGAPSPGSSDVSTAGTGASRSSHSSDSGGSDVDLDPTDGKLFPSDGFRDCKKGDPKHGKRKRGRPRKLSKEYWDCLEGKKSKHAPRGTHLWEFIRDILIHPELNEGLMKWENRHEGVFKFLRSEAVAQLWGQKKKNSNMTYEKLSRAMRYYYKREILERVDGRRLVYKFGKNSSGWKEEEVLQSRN
Outline: as §1

CRX = CRX (Homo sapiens, UniProt O43186 1-299); conditions: protein: recombinant; tags: N-terminal GST; dsDNA, one strand shown
Outline: as §1

ETV1 = ETV1 (Homo sapiens, UniProt P50549 1-477); conditions: protein: recombinant; tags: N-terminal GST; dsDNA, one strand shown
Outline: as §1

ERF = molecular target: T6, ERF (Homo sapiens, UniProt P50548 1-548); conditions: protein: recombinant; tags: N-terminal GST; dsDNA, one strand shown
T6 sequence: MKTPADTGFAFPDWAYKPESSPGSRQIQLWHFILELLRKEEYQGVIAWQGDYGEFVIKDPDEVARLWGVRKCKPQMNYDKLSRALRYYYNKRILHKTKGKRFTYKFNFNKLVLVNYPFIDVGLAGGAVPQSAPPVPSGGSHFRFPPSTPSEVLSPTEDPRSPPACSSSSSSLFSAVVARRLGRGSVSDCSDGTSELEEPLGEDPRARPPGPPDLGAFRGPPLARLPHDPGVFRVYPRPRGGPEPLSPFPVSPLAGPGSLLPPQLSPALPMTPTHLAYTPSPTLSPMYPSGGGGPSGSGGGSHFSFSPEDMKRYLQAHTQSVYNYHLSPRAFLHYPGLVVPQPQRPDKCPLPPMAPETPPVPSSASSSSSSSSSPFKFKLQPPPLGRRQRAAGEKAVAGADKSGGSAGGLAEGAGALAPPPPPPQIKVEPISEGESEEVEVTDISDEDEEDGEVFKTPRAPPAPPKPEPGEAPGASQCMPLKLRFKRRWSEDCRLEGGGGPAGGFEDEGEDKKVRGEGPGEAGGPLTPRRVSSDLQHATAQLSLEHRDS
Outline: as §1

ETV3L = molecular target: T7, ETV3L (Homo sapiens, UniProt Q6ZN32 1-361); conditions: protein: recombinant; tags: N-terminal GST; dsDNA, one strand shown
T7 sequence: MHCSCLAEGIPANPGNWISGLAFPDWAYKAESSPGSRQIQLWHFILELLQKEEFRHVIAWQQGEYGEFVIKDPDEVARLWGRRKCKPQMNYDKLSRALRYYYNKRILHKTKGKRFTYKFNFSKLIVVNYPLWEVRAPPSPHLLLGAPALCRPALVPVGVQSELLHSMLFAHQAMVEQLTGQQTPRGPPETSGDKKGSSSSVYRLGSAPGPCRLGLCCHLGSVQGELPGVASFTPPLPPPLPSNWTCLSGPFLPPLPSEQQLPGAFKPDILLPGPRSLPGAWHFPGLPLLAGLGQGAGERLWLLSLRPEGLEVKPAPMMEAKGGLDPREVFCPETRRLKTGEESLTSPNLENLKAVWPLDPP
Outline: as §1

ETS2 = molecular target: T8, ETS2 (Homo sapiens, UniProt P15036 1-469); conditions: protein: recombinant; tags: N-terminal GST; dsDNA, one strand shown
T8 sequence: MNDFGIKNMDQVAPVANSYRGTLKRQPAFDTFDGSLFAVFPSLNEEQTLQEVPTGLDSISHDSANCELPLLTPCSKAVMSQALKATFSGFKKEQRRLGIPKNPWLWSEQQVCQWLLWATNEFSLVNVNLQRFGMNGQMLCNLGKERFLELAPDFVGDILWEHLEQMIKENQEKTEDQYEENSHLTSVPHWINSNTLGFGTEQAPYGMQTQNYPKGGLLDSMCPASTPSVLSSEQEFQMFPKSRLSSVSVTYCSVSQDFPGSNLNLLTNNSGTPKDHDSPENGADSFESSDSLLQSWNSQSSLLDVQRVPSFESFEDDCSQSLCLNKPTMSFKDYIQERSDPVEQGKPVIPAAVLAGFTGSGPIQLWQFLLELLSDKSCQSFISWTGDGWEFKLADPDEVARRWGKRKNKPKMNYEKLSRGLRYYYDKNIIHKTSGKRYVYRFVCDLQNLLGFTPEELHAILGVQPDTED
Outline: as §1

SPDEF = molecular target: T9, SPDEF (Homo sapiens, UniProt O95238 1-335); conditions: protein: recombinant; tags: N-terminal GST; dsDNA, one strand shown
T9 sequence: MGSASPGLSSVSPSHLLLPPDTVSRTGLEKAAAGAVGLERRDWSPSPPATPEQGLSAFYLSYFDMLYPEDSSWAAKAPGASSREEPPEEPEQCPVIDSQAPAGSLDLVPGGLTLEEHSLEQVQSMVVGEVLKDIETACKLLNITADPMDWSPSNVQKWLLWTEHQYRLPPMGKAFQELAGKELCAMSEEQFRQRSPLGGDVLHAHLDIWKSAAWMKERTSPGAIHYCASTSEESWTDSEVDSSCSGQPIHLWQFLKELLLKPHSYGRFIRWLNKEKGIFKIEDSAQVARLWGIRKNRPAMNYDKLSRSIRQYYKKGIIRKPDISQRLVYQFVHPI
Outline: as §1

ETV7 = molecular target: T10, ETV7 (Homo sapiens, UniProt Q9Y603 1-341); conditions: protein: recombinant; tags: N-terminal GST; dsDNA, one strand shown
T10 sequence: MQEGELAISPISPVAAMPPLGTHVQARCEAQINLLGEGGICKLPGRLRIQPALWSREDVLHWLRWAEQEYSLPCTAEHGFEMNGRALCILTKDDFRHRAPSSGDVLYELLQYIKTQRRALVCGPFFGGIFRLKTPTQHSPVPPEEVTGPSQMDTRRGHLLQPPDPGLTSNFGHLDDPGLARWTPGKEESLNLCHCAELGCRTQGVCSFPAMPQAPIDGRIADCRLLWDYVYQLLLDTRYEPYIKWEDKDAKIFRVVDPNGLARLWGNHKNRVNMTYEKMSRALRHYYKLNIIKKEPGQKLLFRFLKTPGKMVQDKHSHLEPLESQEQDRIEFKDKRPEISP
Outline: as §1

ELF5 = molecular target: T11, ELF5 (Homo sapiens, UniProt Q9UKW6-2 1-255); conditions: protein: recombinant; tags: N-terminal GST; dsDNA, one strand shown
T11 sequence: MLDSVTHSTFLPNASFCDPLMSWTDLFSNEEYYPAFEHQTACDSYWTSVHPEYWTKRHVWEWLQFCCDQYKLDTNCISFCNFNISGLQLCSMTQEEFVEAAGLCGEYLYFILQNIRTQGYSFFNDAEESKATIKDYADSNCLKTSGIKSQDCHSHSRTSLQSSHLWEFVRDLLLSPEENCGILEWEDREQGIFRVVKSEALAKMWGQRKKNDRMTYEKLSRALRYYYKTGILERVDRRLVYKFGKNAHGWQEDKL
Outline: as §1

ETV3 = molecular target: T12, ETV3 (Homo sapiens, UniProt P41162-2 1-143); conditions: protein: recombinant; tags: N-terminal GST; dsDNA, one strand shown
T12 sequence: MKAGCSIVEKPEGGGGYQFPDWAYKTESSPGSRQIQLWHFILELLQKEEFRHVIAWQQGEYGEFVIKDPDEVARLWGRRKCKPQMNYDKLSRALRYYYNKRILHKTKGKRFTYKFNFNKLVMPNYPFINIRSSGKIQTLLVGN
Outline: as §1

ETV6 = ETV6 (Homo sapiens, UniProt P41212 1-452); conditions: protein: recombinant; tags: N-terminal GST; dsDNA, one strand shown
Outline: as §1

Sequence of ETV1 (P50549 whole entry): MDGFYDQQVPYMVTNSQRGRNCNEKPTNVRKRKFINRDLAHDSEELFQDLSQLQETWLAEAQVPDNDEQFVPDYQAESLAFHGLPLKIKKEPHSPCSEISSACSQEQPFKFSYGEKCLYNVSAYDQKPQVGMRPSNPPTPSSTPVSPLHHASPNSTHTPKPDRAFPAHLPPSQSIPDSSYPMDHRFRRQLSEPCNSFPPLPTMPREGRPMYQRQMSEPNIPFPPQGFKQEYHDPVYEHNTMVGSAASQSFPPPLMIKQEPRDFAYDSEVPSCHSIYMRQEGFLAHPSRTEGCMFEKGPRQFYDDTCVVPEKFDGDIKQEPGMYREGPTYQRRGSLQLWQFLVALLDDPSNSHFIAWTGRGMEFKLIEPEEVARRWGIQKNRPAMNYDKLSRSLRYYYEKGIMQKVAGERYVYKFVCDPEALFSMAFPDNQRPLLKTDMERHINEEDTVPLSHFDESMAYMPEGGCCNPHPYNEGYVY
Sequence of CRX (O43186 whole entry): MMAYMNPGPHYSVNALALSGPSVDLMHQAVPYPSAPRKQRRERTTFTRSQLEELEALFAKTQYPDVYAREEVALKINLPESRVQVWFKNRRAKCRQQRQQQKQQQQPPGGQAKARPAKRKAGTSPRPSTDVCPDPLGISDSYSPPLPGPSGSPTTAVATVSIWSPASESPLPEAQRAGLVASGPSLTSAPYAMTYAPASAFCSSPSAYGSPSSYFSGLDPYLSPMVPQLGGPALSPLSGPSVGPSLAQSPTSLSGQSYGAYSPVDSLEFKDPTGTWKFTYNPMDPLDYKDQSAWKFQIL
Sequence of ETV6 (P41212 whole entry): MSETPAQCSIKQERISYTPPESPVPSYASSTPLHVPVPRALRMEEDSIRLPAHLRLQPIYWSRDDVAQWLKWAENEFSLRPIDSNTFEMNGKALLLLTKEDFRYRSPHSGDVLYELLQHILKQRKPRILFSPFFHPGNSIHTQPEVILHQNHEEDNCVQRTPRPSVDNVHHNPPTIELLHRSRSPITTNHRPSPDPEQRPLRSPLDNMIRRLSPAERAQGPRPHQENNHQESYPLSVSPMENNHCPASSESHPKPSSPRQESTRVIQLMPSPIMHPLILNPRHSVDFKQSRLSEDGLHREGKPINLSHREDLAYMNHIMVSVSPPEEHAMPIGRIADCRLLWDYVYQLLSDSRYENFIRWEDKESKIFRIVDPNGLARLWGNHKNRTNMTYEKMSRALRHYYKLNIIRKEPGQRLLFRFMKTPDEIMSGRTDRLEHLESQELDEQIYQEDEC
Sequence of ELF4 (Q99607 whole entry): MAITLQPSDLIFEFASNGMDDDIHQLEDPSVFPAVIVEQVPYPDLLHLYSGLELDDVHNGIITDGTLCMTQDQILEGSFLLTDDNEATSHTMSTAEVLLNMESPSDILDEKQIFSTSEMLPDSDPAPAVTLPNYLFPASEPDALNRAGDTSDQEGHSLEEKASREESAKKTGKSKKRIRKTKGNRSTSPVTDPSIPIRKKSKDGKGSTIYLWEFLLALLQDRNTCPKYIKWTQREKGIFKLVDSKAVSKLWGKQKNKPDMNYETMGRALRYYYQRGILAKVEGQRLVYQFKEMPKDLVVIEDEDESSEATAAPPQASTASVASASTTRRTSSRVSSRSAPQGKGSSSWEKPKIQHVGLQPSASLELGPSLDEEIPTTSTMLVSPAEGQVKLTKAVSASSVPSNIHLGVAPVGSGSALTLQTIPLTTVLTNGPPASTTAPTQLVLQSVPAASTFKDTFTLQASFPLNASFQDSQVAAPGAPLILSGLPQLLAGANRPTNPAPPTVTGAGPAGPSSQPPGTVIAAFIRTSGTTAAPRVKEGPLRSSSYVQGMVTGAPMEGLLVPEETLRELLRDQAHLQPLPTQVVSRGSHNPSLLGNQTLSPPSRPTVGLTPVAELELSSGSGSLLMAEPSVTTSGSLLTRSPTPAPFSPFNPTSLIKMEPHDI
Sequence of HSF1 (Q00613 whole entry): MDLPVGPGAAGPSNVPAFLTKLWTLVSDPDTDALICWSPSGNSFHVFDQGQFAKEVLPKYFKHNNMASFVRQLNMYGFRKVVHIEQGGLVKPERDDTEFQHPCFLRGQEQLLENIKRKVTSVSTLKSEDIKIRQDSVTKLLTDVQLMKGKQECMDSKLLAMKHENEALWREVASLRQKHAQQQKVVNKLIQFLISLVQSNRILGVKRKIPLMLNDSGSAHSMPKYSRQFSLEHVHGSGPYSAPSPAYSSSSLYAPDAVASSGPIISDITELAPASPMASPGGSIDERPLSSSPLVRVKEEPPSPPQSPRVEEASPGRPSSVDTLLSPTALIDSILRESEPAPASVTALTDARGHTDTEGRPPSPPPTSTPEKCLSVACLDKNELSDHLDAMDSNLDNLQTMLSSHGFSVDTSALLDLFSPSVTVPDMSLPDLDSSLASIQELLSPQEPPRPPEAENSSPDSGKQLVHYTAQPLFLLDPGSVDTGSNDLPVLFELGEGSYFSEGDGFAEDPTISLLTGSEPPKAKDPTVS
Sequence of ETV5 (P41161 whole entry): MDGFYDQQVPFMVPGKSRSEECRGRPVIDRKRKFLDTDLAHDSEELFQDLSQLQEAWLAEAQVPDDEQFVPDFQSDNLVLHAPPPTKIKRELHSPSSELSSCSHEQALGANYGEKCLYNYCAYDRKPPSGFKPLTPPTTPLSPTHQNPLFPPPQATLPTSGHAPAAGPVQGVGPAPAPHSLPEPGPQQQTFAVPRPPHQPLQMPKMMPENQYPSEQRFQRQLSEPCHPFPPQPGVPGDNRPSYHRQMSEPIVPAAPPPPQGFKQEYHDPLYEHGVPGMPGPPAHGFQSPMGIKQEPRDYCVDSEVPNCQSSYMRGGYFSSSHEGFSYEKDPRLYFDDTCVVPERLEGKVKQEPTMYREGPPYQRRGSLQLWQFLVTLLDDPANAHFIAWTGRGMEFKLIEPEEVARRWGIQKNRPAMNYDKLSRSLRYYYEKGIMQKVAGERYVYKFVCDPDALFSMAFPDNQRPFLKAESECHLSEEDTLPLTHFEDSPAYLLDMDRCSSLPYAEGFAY

CGAACA
binding signal (FEV): 1.06 fold enrichment (6-mer frequency, TF over GST control)
binding signal (ETV5): 1.14 fold enrichment (6-mer frequency, TF over GST control)
binding signal (HSF1): 1.76 fold enrichment (6-mer frequency, TF over GST control)
binding signal (SPIC): 1.11 fold enrichment (6-mer frequency, TF over GST control)
binding signal (ELF4): 1.19 fold enrichment (6-mer frequency, TF over GST control)
binding signal (ELK4): 1.17 fold enrichment (6-mer frequency, TF over GST control)
binding signal (ETV2): 1.22 fold enrichment (6-mer frequency, TF over GST control)
binding signal (ELF3): 1.2 fold enrichment (6-mer frequency, TF over GST control)
binding signal (CRX): 1.1 fold enrichment (6-mer frequency, TF over GST control)
binding signal (ETV1): 1.1 fold enrichment (6-mer frequency, TF over GST control)
binding signal (ERF): 1.17 fold enrichment (6-mer frequency, TF over GST control)
binding signal (ETV3L): 1.13 fold enrichment (6-mer frequency, TF over GST control)
binding signal (ETS2): 1.22 fold enrichment (6-mer frequency, TF over GST control)
binding signal (SPDEF): 1.1 fold enrichment (6-mer frequency, TF over GST control)
binding signal (ETV7): 1.2 fold enrichment (6-mer frequency, TF over GST control)
binding signal (ELF5): 1.05 fold enrichment (6-mer frequency, TF over GST control)
binding signal (ETV3): 1.15 fold enrichment (6-mer frequency, TF over GST control)
binding signal (ETV6): 1.19 fold enrichment (6-mer frequency, TF over GST control)
